Data on 27 compounds can be found in PubChem BioAssay (NCATS).

Values joined by “and” are separate entries in the source; they are usually repeats but may differ in a detail not shown here. Equal entries are not always repeated. Results filed as inconclusive are left out. Active and inactive are the calls of the source. Unless noted, calls come from the whole dose curve; as a rule, active = well fitted curve in the direction sought with a large enough effect; inconclusive = small, poorly fitted or top-dose-only effect, or another doubt; inactive = no such curve, though single readings can be large; an effect the other way counts as inactive or inconclusive.

Assay [1] in a line: P-glycoprotein substrates identified in KB-8-5-11 adenocarcinoma cell line, qHTS therapeutic library screen (AID 1346987). Note: nearly all actives have a fitted effect of over 65% in size. Note: potency is the fitted concentration of half-maximal effect. The gist of the method: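 Steps: plate 500 KB-8-5-11 cells/well in DMEM + 10% FCS (colchicine removed); pin compounds in dose-response; incubate 72 h, 37 degree C, 5% CO2; add CellTiter-Glo, 5 min; read luminescence.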
(qHTS replaces the single test concentration by a dilution series.)

Assay [2] concerns the target Calcium and integrin-binding protein 1 (Homo sapiens) (UniProt Q99828). Kind of assay: Primary qHTS for Identification of Calcium Integrin Binding Protein 1 (CIB1) Competitor (AID 1508620).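 Note: GST tagged CIB1 binding a fluorescein labelled alphaIIb integrin peptide tracer; top concentration of the series differs between compounds; % is set by controls: 0 for no effect and ±100 for the full control effect.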 A digest of the protocol:
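Fluorescence polarization competition: GST-tagged CIB1 (1 uM final) preincubated with compound 15 min at room temperature, then FITC-labelled alphaIIb peptide (100 nM final) added. After 15 min at room temperature, polarization read at Ex 480/Em 540.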

Assay [3] can be described thus: Primary qHTS for inhibitors of nuclear receptor binding SET domain protein 2 (NSD2) in an isogenic RCH-ACV NSD2 p.E1099K mutant (9B) (AID 1645876). Note: nearly all actives have a fitted effect of over 70% in size. Note: potency is the fitted concentration of half-maximal effect.
Assay [4] in a line: Primary qHTS for inhibitors of nuclear receptor binding SET domain protein 2 (NSD2) in an RCH-ACV wild type WT cells (2C) (AID 1645877). Note: nearly all actives have a fitted effect of over 70% in size. Note: potency is the fitted concentration of half-maximal effect.
Assay [5] deals with Glutathione peroxidase 1 (Homo sapiens) (UniProt P07203). Kind of assay: Primary qHTS Assay for Inhibitors of Recombinant Selenoprotein Glutathione Peroxidase 1 (GPX1) (AID 1845191). Note: nearly all actives have a fitted effect of over 65% in size. The gist of the method: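 GR-coupled assay: compounds preincubated 30 min at room temperature with GPX1, then reaction started with CHP; final 10 nM GPX1, 1 mM GSH, 0.5 mM CHP, 0.5 mM NADPH, 100 nM GR, 0.01% BSA, pH 7.5 Tris buffer. NADPH fluorescence (340/450 nm) read at 0 and 15 min.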
Chain of Glutathione peroxidase 1 (Homo sapiens) (P07203 whole entry, looked up): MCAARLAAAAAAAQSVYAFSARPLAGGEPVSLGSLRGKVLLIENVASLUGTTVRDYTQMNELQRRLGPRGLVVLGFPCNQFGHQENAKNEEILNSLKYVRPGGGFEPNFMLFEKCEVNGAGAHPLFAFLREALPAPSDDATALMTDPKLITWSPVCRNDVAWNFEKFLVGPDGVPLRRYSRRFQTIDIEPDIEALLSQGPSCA

Assay [6] deals with Phospholipid hydroperoxide glutathione peroxidase GPX4 (Homo sapiens) (UniProt P36969). Briefly: Primary qHTS Assay for Inhibitors of Recombinant Selenoprotein Glutathione Peroxidase 4 (GPX4) (AID 1845192). For activity change, negative = inhibition: series mostly up to about 50 µM; % is set by controls: 0 for no effect and ±100 for the full control effect. Note: nearly all actives have a fitted effect of over 65% in size. Note: potency is the fitted concentration of half-maximal effect. As to conditions: outcome: dose series up to 50 µM unless noted. A digest of the protocol: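 GR-coupled assay: recombinant GPX4 preincubated 30 min with compound at room temperature; final 200 nM GPX4, 1 mM GSH, 0.5 mM cumene hydroperoxide, 0.5 mM NADPH, 100 nM GR, 0.01% BSA, pH 7.5 Tris. NADPH fluorescence (340/450 nm) read at 0 and 15 min.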
Chain of Phospholipid hydroperoxide glutathione peroxidase GPX4 (Homo sapiens) (P36969 whole entry, looked up): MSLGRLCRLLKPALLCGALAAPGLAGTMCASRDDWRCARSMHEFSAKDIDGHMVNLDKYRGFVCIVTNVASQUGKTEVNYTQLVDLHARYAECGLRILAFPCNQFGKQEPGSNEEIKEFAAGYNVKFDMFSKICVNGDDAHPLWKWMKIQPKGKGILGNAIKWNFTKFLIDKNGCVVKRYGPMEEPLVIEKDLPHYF

Assay [7] in a line: qHTS drug screen for cell cycle checkpoint inhibitors in PARPi-resistant BRCA-mutant ovarian cancer cell lines. (AID 1963452; calls by dose curve; note: potency is the fitted concentration of half-maximal effect). Conditions: PEO1/OlaR viability, CellTiter-Glo luminescence, 96 h; for Z-AUC: stronger effect = lower value. The gist of the method: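 PEO1, PEO4 and PEO1/OlaR ovarian cancer cells, 600 per well, exposed 96 h at 37C to a dilution series. Viability read by CellTiter-Glo luminescence, normalized to DMSO and empty wells; activity summarized as Z-AUC.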

[8] abbreviates: measured here: PEO1 parental Z-AUC.

Chain of Calcium and integrin-binding protein 1 (Homo sapiens) (Q99828 whole entry, looked up): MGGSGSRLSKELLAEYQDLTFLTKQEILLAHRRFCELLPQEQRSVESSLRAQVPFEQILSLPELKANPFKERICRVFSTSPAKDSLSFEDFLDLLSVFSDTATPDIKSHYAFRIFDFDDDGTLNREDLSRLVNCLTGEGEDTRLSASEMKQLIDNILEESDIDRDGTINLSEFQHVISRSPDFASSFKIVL

Turning to `CCN(CC)C(=O)c1cc(S(=O)(=O)Cc2ccccc2)c(N2CCC(c3ccccc3)CC2)cc1N(CC)CCN(C)C`, the Potency in assay [1] was 16.4 µM (active). Further, in assay [2], the outcome was inactive.

Turning to `NCCNCCN`, the Potency entry in assay [1] is “inactive”.

For `CC(C)=CCC/C(C)=C/CC/C(C)=C/CSc1ccccc1C(=O)O`, the Potency entry in assay [1], in assay [3], in assay [4] and in assay [5] was “inactive” throughout. In addition, the Potency in assay [6] was 16.1 µM (active). Further, the Z-AUC is 0.993 (inactive) in assay [7], 0.837 in assay [7] (setting [8]) and 0.897 in assay [7] (measured here: PEO4 Z-AUC).

On to `CN(CC(=O)N1CCOCC1)Cc1c(Cl)cccc1NC(=O)c1ccccc1`, for which the Potency entry in assay [5] and in assay [6] was “inactive” each time.

Regarding `COC(=O)[C@]12CCC(C)(C)C[C@@H]1[C@@H]1C(=O)C=C3[C@]4(C)C=C(C#N)C(=O)C(C)(C)[C@@H]4CC[C@@]3(C)[C@]1(C)CC2`, the Potency in assay [1] is 1.46 µM (active).

For `COc1c(Nc2ncc(Cl)c(N[C@H]3[C@H](C(N)=O)[C@@H]4C=C[C@@H]3C4)n2)ccc2c1CCC(N1CCOCC1)CC2` (stereo partly specified), the Potency in assay [1] was 4.11 µM (active); in assay [3] it was 1.05 µM (active); in assay [4] it was 3.32 µM (active).

With `CC1(C)N=C(N)N=C(N)N1c1ccc(Cl)cc1`, the Potency result in assay [1] is “inactive”.

Regarding `Cn1cc(C2=C(c3cn(CCCSC(=N)N)c4ccccc34)C(=O)NC2=O)c2ccccc21`, the Potency entry in assay [1] was “inactive”. In addition, the Potency was 1.46 µM (active) in assay [3] and 1.64 µM (active) in assay [4].

As to `Nc1ncnc2c1c(I)cn2C1OC(CO)C(O)C1O` (stereo unspecified), the Potency was 2.31 µM (active) in assay [1], 1.84 µM (active) in assay [3] and 1.03 µM (active) in assay [4]. The Potency entry in assay [5] is “inactive”.

As to `C#Cc1cccc(Nc2ncnc3cc(OC)c(OC)cc23)c1`, the Potency in assay [1] was 9.2 µM (active); in assay [3], 14.6 µM (active). In assay [5], the Potency entry is “inactive”.

Consider `C=CC(=O)Nc1cccc(C)c1Nc1ncc2cc(-c3c(Cl)c(OC)cc(OC)c3Cl)ccc2n1`, for which the Potency in assay [1] was 9.2 µM (active); in assay [3], 3.66 µM (active); in assay [4], 4.11 µM (active). In addition, the Potency result in assay [6] is “inactive”. Besides, the Z-AUC in assay [7] is -0.505 (inactive); in assay [7] (setting [8]) it was -0.983; in assay [7] (measured here: PEO4 Z-AUC), -1.33.

In the case of `CCCCCCCCCCCCCCCCSCC(COC)COP(=O)([O-])OCC[N+](C)(C)C` (stereo unspecified), in assay [1], the Potency entry was “inactive”.

In the case of `CN1CCC(c2c(O)cc(O)c3c(=O)cc(-c4ccccc4Cl)oc23)C1CO` (stereo unspecified), the Potency was 5.17 µM (active) in assay [1], 0.417 µM (active) in assay [3] and 0.332 µM (active) in assay [4]. For the same compound, the Potency result in assay [5] and in assay [6] was “inactive” each time. Further, the Z-AUC in assay [7] is -0.419 (inactive); in assay [7] (setting [8]), -1.06; in assay [7] (measured here: PEO4 Z-AUC), -0.725.

Turning to `C[C@@H]1N=C(N)NC(N(C)C)=N1`, the Potency entry in assay [1], in assay [3], in assay [4], in assay [5] and in assay [6] was “inactive” each time. Moreover, the Z-AUC in assay [7] was 1.33 (inactive); in assay [7] (setting [8]), 1.06; in assay [7] (measured here: PEO4 Z-AUC), 1.03.

On to `COc1cc(/C=C(\C#N)C(N)=O)cc(CSc2nc3ccccc3s2)c1O`, for which the Potency entry in assay [1], in assay [3], in assay [4] and in assay [5] was “inactive” in each case.

Regarding `CCCCCCCC[N+](C)(C)CCCCCCCC`, the Potency entry in assay [1] is “inactive”.

Regarding `COc1cc([C@@H]2c3cc4c(cc3C(O[C@@H]3O[C@@H]5CO[C@@H](C)O[C@H]5[C@H](O)[C@H]3O)C3COC(=O)[C@@H]32)OCO4)cc(OC)c1OP(=O)(O)O` (stereo partly specified), the Potency in assay [1] was 18.4 µM (active).

Consider `CC(C)C(N)C(=O)OCC(CO)OCn1cnc2c(=O)[nH]c(N)nc21` (stereo unspecified), for which the Potency entry in assay [1], in assay [3], in assay [4], in assay [5] and in assay [6] was “inactive” in each case. Further, the Z-AUC was 0.614 (inactive) in assay [7], 1.06 in assay [7] (setting [8]) and 1.36 in assay [7] (measured here: PEO4 Z-AUC).

Take `N#C/C(=C(\N)Sc1ccc(N)cc1)c1ccccc1C(F)(F)F`: in assay [1], the Potency result was “inactive”.

In the case of `COc1cc(OC)cc(N(CCNC(C)C)c2ccc3ncc(-c4cnn(C)c4)nc3c2)c1`, the Potency in assay [1] was 18.4 µM (active); in assay [3] it was 11.8 µM (active); in assay [4], 10.5 µM (active). Moreover, the Potency entry in assay [5] and in assay [6] was “inactive” each time. For the same compound, the Z-AUC in assay [7] was -0.272 (inactive); in assay [7] (setting [8]), -0.0954; in assay [7] (measured here: PEO4 Z-AUC), -0.145.

As to `CN1CCN(Cc2ccc(Nc3ncc(Cl)c(Nc4ccccc4S(=O)(=O)N(C)C)n3)cc2)CC1`, the Potency in assay [1] is 0.0668 µM (active); in assay [3] it was 0.0241 µM (active); in assay [4] it was 0.0152 µM (active); in assay [7], 0.0796 µM (active). In assay [5], the outcome is “inactive [at 9.52 µM]”. Moreover, the activity change, negative = inhibition in assay [6] is -3.36% [at 9.73 µM] (inactive). In addition, the values for the Z-AUC in assay [7] (setting [8]) and in assay [7] (measured here: PEO4 Z-AUC) were -1.68 and -1.52, respectively.

Turning to `O=c1[nH]ccc2c(S(=O)(=O)N3CCCNCC3)cccc12`, the Potency result in assay [1], in assay [3] and in assay [4] was “inactive” each time.

Turning to `C#C[C@]1(OC(C)=O)CC[C@H]2[C@@H]3CCC4=CC(=O)CC[C@@H]4[C@H]3CC[C@@]21C`, the Potency in assay [1] was 3.66 µM (active). The Potency result in assay [5] and in assay [6] was “inactive” throughout.

As for `C=CC(=O)c1ccc2ccccc2c1`, the Potency result in assay [1], in assay [4] and in assay [5] was “inactive” throughout.

Consider `Clc1ccc2ncc(-c3cccc(NC4CCNCC4)n3)n2c1`, for which the Potency was 16.4 µM (active) in assay [1], 0.366 µM (active) in assay [3] and 0.259 µM (active) in assay [4]. Further, in assay [2], the result was inactive. Moreover, in assay [5], the Potency entry was “inactive”.

As to `N#Cc1ccc(-c2c(-c3ncn[nH]3)sc(N3CCOCC3)c2C#N)c(F)c1`, the Potency in assay [1] is 5.8 µM (active); in assay [3], 1.03 µM (active) and 934 nM (active); in assay [4] it was 651 nM (active) and 1.18 µM (active). Also, the Potency entry in assay [5] and in assay [6] was “inactive” in each case. Further, the Z-AUC is -1.04 (inactive) in assay [7], -1.47 in assay [7] (setting [8]) and -1.34 in assay [7] (measured here: PEO4 Z-AUC).

With `CC(=O)Nc1ccc(C(=O)NC(C)(C)C)cc1`, the Potency entry in assay [1], in assay [3] and in assay [5] was “inactive” throughout. For the same compound, the Z-AUC in assay [7] was 1.04 (inactive); in assay [7] (setting [8]), 0.805; in assay [7] (measured here: PEO4 Z-AUC) it was 0.364.
